In paper PMC8384837, “Expanding the binding specificity for RNA recognition by a PUF domain”:

Tests used:
Test in all cases: yeast three-hybrid, YBZ-1, SC-Leu-His + 0.5 mM 3-AT, 4 days
Conditions in all cases: tags: N-Gal4 AD-HA kept; label: inside an RPR1-promoter hybrid RNA with tandem MS2 sites; ssRNA
PUM1 PUF domain R5-CHG = PUM1 PUF domain R5-CHG (Homo sapiens, UniProt Q14671 828-1176, R1008H;Q1011G)
Outline: (§1)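 Repeat regions from input (SC-Leu) and selection (SC-Leu-His + 0.5 mM 3-AT) plates were PCR-amplified and Illumina-sequenced after four days of growth. The cells were strain YBZ-1 with a LexA–MS2 coat fusion and a HIS3 reporter, co-expressing Pumilio-1 PUF domain libraries and matching RNA elements from a centromeric plasmid. The interaction score is the log change in variant frequency from input to selection, taken in log2 with a pseudocount of 1 for absent variants.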

PUM1 PUF domain R5-RQS = PUM1 PUF domain R5-RQS (Homo sapiens, UniProt Q14671 828-1176, C1007R;R1008Q;Q1011S)
Outline: as §1

PUM1 PUF domain R5-RRL = PUM1 PUF domain R5-RRL (Homo sapiens, UniProt Q14671 828-1176, C1007R;Q1011L)
Outline: as §1

PUM1 PUF domain R1-GLR = PUM1 PUF domain R1-GLR (Homo sapiens, UniProt Q14671 828-1176, S863G;R864L;Q867R)
Outline: as §1

PUM1 PUF domain R8-RFV = PUM1 PUF domain R8-RFV (Homo sapiens, UniProt Q14671 828-1176, N1122R;Y1123F;Q1126V)
Outline: as §1

PUM1 PUF domain R4-WGC = PUM1 PUF domain R4-WGC (Homo sapiens, UniProt Q14671 828-1176, N971W;H972G;Q975C)
Outline: as §1

PUM1 PUF domain R4-VSI = PUM1 PUF domain R4-VSI (Homo sapiens, UniProt Q14671 828-1176, N971V;H972S;Q975I)
Outline: as §1

PUM1 PUF domain R3-IWA = PUM1 PUF domain R3-IWA (Homo sapiens, UniProt Q14671 828-1176, C935I;R936W;Q939A)
Outline: as §1

PUM1 PUF domain R5-QWN = PUM1 PUF domain R5-QWN (Homo sapiens, UniProt Q14671 828-1176, C1007Q;R1008W;Q1011N)
Outline: as §1

PUM1 PUF domain R7-RVL = PUM1 PUF domain R7-RVL (Homo sapiens, UniProt Q14671 828-1176, S1079R;N1080V;E1083L)
Outline: as §1

Chain of PUM1 PUF domain R4-WGC (Q14671 828-1176 N971W/H972G/Q975C): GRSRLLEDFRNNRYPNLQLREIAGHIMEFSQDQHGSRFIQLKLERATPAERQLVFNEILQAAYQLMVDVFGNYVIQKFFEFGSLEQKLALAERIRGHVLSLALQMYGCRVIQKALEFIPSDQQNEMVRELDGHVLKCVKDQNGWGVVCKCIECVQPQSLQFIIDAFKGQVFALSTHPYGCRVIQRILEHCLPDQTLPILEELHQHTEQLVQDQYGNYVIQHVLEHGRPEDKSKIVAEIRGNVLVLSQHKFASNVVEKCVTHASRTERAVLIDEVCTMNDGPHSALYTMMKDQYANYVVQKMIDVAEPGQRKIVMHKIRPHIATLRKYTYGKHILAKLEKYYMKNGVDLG
Chain of PUM1 PUF domain R5-RRL (Q14671 828-1176 C1007R/Q1011L): as the sequence (Q14671 828-1176 N971W/H972G/Q975C) above, with W144N, G145H, C148Q, C180R, Q184L counted along it
Chain of PUM1 PUF domain R5-CHG (Q14671 828-1176 R1008H/Q1011G): as the sequence (Q14671 828-1176 N971W/H972G/Q975C) above, with W144N, G145H, C148Q, R181H, Q184G counted along it
Chain of PUM1 PUF domain R5-RQS (Q14671 828-1176 C1007R/R1008Q/Q1011S): as the sequence (Q14671 828-1176 N971W/H972G/Q975C) above, with W144N, G145H, C148Q, C180R, R181Q, Q184S counted along it
Chain of PUM1 PUF domain R8-RFV (Q14671 828-1176 N1122R/Y1123F/Q1126V): as the sequence (Q14671 828-1176 N971W/H972G/Q975C) above, with W144N, G145H, C148Q, N295R, Y296F, Q299V counted along it
Chain of PUM1 PUF domain R1-GLR (Q14671 828-1176 S863G/R864L/Q867R): as the sequence (Q14671 828-1176 N971W/H972G/Q975C) above, with S36G, R37L, Q40R, W144N, G145H, C148Q counted along it
Chain of PUM1 PUF domain R3-IWA (Q14671 828-1176 C935I/R936W/Q939A): as the sequence (Q14671 828-1176 N971W/H972G/Q975C) above, with C108I, R109W, Q112A, W144N, G145H, C148Q counted along it
Chain of PUM1 PUF domain R4-VSI (Q14671 828-1176 N971V/H972S/Q975I): as the sequence (Q14671 828-1176 N971W/H972G/Q975C) above, with W144V, G145S, C148I counted along it
Chain of PUM1 PUF domain R5-QWN (Q14671 828-1176 C1007Q/R1008W/Q1011N): as the sequence (Q14671 828-1176 N971W/H972G/Q975C) above, with W144N, G145H, C148Q, C180Q, R181W, Q184N counted along it
Chain of PUM1 PUF domain R7-RVL (Q14671 828-1176 S1079R/N1080V/E1083L): as the sequence (Q14671 828-1176 N971W/H972G/Q975C) above, with W144N, G145H, C148Q, S252R, N253V, E256L counted along it

Q: How did the binding signal (PUM1 PUF domain R5-CHG) turn out when “GGCUAGAACUAGUGGAUCCCCCGGCGCCCGGCGGCUCGAGCCCGGGUAAGUGUCAAUAGUCUGCAUGCCGCCGGGCGCCAUGCCUGCAGGUCGACUCUAGAAAACAUG” was run?
A: 1.6 log2 enrichment (interaction score)

Q: And the binding signal (PUM1 PUF domain R5-RQS)?
A: 4.99 log2 enrichment (interaction score)

Q: What about the binding signal (PUM1 PUF domain R5-RRL) of the same sequence?
A: 3.98 log2 enrichment (interaction score)

Q: “GGCUAGAACUAGUGGAUCCCCCGGCGCCCGGCGGCUCGAGCCCGGGUAAGUGUAAAUUGUCUGCAUGCCGCCGGGCGCCAUGCCUGCAGGUCGACUCUAGAAAACAUG” was tested. Which binding signal (PUM1 PUF domain R1-GLR) did it give?
A: 2.9 log2 enrichment (interaction score)

Q: With “GGCUAGAACUAGUGGAUCCCCCGGCGCCCGGCGGCUCGAGCCCGGGUAAGCGUAAAUAGUCUGCAUGCCGCCGGGCGCCAUGCCUGCAGGUCGACUCUAGAAAACAUG” as the sequence, how does the binding signal (PUM1 PUF domain R8-RFV) read?
A: 6.22 log2 enrichment (interaction score)

Q: How did the binding signal (PUM1 PUF domain R1-GLR) turn out when “GGCUAGAACUAGUGGAUCCCCCGGCGCCCGGCGGCUCGAGCCCGGGUAAGUGUAAAUCGUCUGCAUGCCGCCGGGCGCCAUGCCUGCAGGUCGACUCUAGAAAACAUG” was run?
A: 3.78 log2 enrichment (interaction score)

Q: “GGCUAGAACUAGUGGAUCCCCCGGCGCCCGGCGGCUCGAGCCCGGGUAAGUGUAUAUAGUCUGCAUGCCGCCGGGCGCCAUGCCUGCAGGUCGACUCUAGAAAACAUG” was tested. Which binding signal (PUM1 PUF domain R4-WGC) did it give?
A: 4.53 log2 enrichment (interaction score)

Q: For “GGCUAGAACUAGUGGAUCCCCCGGCGCCCGGCGGCUCGAGCCCGGGUAAGUGUACAUAGUCUGCAUGCCGCCGGGCGCCAUGCCUGCAGGUCGACUCUAGAAAACAUG”, which binding signal (PUM1 PUF domain R4-WGC) is on record?
A: 1.65 log2 enrichment (interaction score)

Q: How did the binding signal (PUM1 PUF domain R5-CHG) turn out when “GGCUAGAACUAGUGGAUCCCCCGGCGCCCGGCGGCUCGAGCCCGGGUAAGUGUAAAUAGUCUGCAUGCCGCCGGGCGCCAUGCCUGCAGGUCGACUCUAGAAAACAUG” was run?
A: 3.32 log2 enrichment (interaction score)

Q: What about the binding signal (PUM1 PUF domain R4-VSI) of the same sequence?
A: 2.13 log2 enrichment (interaction score)

Q: And the binding signal (PUM1 PUF domain R5-RQS)?
A: 1.32 log2 enrichment (interaction score)

Q: What about the binding signal (PUM1 PUF domain R4-WGC) of the same sequence?
A: 2.66 log2 enrichment (interaction score)

Q: What about the binding signal (PUM1 PUF domain R5-RRL) of the same sequence?
A: 1.79 log2 enrichment (interaction score)

Q: And the binding signal (PUM1 PUF domain R8-RFV)?
A: 6.16 log2 enrichment (interaction score)

Q: And the binding signal (PUM1 PUF domain R3-IWA)?
A: 5.07 log2 enrichment (interaction score)

Q: For “GGCUAGAACUAGUGGAUCCCCCGGCGCCCGGCGGCUCGAGCCCGGGUAAGUGUUAAUAGUCUGCAUGCCGCCGGGCGCCAUGCCUGCAGGUCGACUCUAGAAAACAUG”, which binding signal (PUM1 PUF domain R5-CHG) is on record?
A: 3.47 log2 enrichment (interaction score)

Q: And the binding signal (PUM1 PUF domain R5-RQS)?
A: 5.24 log2 enrichment (interaction score)

Q: What about the binding signal (PUM1 PUF domain R5-RRL) of the same sequence?
A: 4.45 log2 enrichment (interaction score)

Q: Which results are given for “GGCUAGAACUAGUGGAUCCCCCGGCGCCCGGCGGCUCGAGCCCGGGUAAGUGUGAAUAGUCUGCAUGCCGCCGGGCGCCAUGCCUGCAGGUCGACUCUAGAAAACAUG”?
A: binding signal (PUM1 PUF domain R5-QWN): 4.78 log2 enrichment (interaction score); binding signal (PUM1 PUF domain R5-RQS): 1.05 log2 enrichment (interaction score); binding signal (PUM1 PUF domain R5-RRL): 1.14 log2 enrichment (interaction score)

Q: Which binding signal (PUM1 PUF domain R3-IWA) does the source give for “GGCUAGAACUAGUGGAUCCCCCGGCGCCCGGCGGCUCGAGCCCGGGUAAGUGUAAGUAGUCUGCAUGCCGCCGGGCGCCAUGCCUGCAGGUCGACUCUAGAAAACAUG” here?
A: 5.56 log2 enrichment (interaction score)

Q: For “GGCUAGAACUAGUGGAUCCCCCGGCGCCCGGCGGCUCGAGCCCGGGUAAGUUUAAAUAGUCUGCAUGCCGCCGGGCGCCAUGCCUGCAGGUCGACUCUAGAAAACAUG”, which binding signal (PUM1 PUF domain R7-RVL) is on record?
A: 3.33 log2 enrichment (interaction score)
